The structures appear in SMILES notation. Records with an inconclusive call do not appear. Activity calls are given as the source filed them. Rule for the calls: active = hit-call score of the fitted dose curve at least 0.9, where 1 is the maximum; inconclusive = response in the unintended direction; inactive = score below 0.9.

Sequence of human RAR-related Orphan Receptor beta (RORb), RORB (gene 6096) (Q92753 whole entry, looked up, the tested form may be a part): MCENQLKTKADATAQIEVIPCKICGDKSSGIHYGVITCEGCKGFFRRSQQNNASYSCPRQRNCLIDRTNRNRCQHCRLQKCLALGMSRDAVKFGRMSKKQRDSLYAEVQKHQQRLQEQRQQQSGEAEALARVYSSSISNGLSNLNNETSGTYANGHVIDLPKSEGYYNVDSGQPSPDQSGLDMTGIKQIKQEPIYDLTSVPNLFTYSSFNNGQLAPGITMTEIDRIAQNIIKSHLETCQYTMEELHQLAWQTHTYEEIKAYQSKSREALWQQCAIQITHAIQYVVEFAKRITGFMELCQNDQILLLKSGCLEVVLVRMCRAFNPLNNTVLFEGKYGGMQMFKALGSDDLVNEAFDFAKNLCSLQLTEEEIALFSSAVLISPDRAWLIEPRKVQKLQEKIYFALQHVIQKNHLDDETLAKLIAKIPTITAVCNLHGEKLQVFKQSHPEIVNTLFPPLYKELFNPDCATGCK

For the experiment, the target named is human RAR-related Orphan Receptor beta (RORb), RORB (gene 6096) (UniProt Q92753). The experiment is described as follows: ATG_RORb_TRANS: Attagene TRANS-FACTORIAL HepG2 Assay for human RAR-related Orphan Receptor beta (RORb) (AID 2283010). The method in brief:
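HepG2 cells transiently transfected with GAL4-UAS reporter units expressing chimeric NR-Gal4 protein; reporter mRNA measured 24 h after dosing by RT-PCR, 6-FAM labelling and capillary electrophoresis. Gain-of-signal fitted relative to DMSO baseline.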
As to `Nc1ccc(O)c([N+](=O)[O-])c1`, the molecule was classed as inactive.

On to `CC1(C)C(=O)N(CO)C(=O)N1CO`, for which the outcome was inactive.

As to `CC(CC(C)C)=NO`, the result was inactive.

Turning to `Cc1ccccc1CCO`, the call was inactive.

`CCCCC(=O)O`: the molecule was classed as inactive.

Turning to `Nc1nc(N)nc(-c2ccccc2)n1`, the molecule was classed as inactive.

For the molecule `CC(C)CO`, the result was inactive.

As for `Cc1ccc([N+](=O)[O-])cc1N`, the molecule was called inactive.

For `CC1=C(O)C(=O)C(C)O1` (stereo unspecified), the molecule was called inactive.

Consider `CC12CCC(CC1)C(C)(C)O2`, for which the molecule was called inactive.

Regarding `C=CC(=O)NCOCCCC`, the result was inactive.

On to `CCCSSCCC`, for which the molecule was called inactive.

For `O=C(C=Cc1ccccc1)OCCc1ccccc1`, the result was inactive.

As to `CCC(C)C(=O)OC` (stereo unspecified), the result was inactive.

With `CCCCCCCCCCCC(C)=O`, the call was inactive.

With `CCCCC(CC)COC(=O)/C=C/c1ccc(OC)cc1` (stereo unspecified), the outcome was inactive.

On to `CCOC(=O)C1=NOC(c2ccccc2)(c2ccccc2)C1`, for which the outcome was inactive.

Take `CC(C)C(=O)OCCc1ccccc1`: the outcome was inactive.

Consider `CC(=O)OC1CCCCC1`, for which the molecule was called inactive.

In the case of `CC(C)[N+](C)(CCOC(=O)C1c2ccccc2Oc2ccccc21)C(C)C`, the outcome was inactive.

As for `C=CC(=O)OCCCCCCCCCC`, the molecule was called inactive.

Consider `Cn1cccc1`, for which the molecule was classed as inactive.

Regarding `CC(C)(O)Cc1ccccc1`, the molecule was called inactive.

As for `CC(C)(CO)C(O)C(=O)NCCCO` (stereo unspecified), the molecule was classed as inactive.

As to `CCCCCCCCCCCCCc1ccccc1`, the molecule was classed as inactive.

Consider `CCC(=O)C1CC(C(C)C)CC=C1C` (stereo unspecified), for which the outcome was inactive.

For `Oc1ccc(/C=C/c2cc(O)cc(O)c2)cc1`, the call was inactive.

Consider `N=C1C=CC(=C(c2ccc(N)cc2)c2ccc(N)cc2)C=C1`, for which the outcome was inactive.

In the case of `Cc1ccc(C)c(OCCCC(C)(C)C(=O)O)c1`, the molecule was classed as inactive.

For the molecule `C=CCCCCCCCCC=O`, the molecule was classed as inactive.

Regarding `C=C(C)C(=O)OCCCCCCCCCCCC`, the result was inactive.

For the origin of these results see PubChem BioAssay (EPA / NIEHS).
